The source made the active and inactive calls. How the source made its calls: active means hit-call score of the fitted dose curve at least 0.9, where 1 is the maximum; inactive means score below 0.9.
Columns and labels:
Conditions in all cases: mRNA level, 48 h; actives raise or lower the signal
[1] = read-out: growth arrest and DNA damage 45 (GADD45A), GADD45A (gene 1647); assay: LTEA_HepaRG_GADD45A: Life Technologies and Expression Analysis (LTEA) Assay for growth arrest and DNA damage 45 (GADD45A) using HepaRG (AID 2283458)
In short: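 Differentiated HepaRG cells exposed 48 h in serum-free induction medium to 8 concentrations, top 100 uM in half-log steps, 0.5% DMSO. GADD45A mRNA quantified by qRT-PCR, normalized to ACTB, GAPDH and POLR2A; bidirectional fit versus DMSO.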

[2] = read-out: Forkhead box O3 (FOXO3), FOXO3 (gene 2309); assay: LTEA_HepaRG_FOXO3: Life Technologies and Expression Analysis (LTEA) Assay for Forkhead box O3 (FOXO3) using HepaRG (AID 2283459)
In short: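 Differentiated human HepaRG cells in serum-free induction medium were exposed in duplicate for 48 h to eight half-log concentrations up to 100 uM in 0.5% DMSO. FOXO3 mRNA was quantified by qRT-PCR, normalized to ACTB, GAPDH and POLR2A, with bidirectional fitting versus DMSO.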

[3] = read-out: ABC Transporter (ABCB1), ABCB1 (gene 5243); assay: LTEA_HepaRG_ABCB1: Life Technologies and Expression Analysis (LTEA) Assay for ABC Transporter (ABCB1) using HepaRG (AID 2283460)
In short: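 Differentiated human HepaRG cells, plated 48 h then switched to serum-free induction medium, were exposed in duplicate to eight half-log concentrations up to 100 uM in 0.5% DMSO for 48 h. ABCB1 mRNA was measured by TaqMan qRT-PCR, normalized to ACTB/GAPDH/POLR2A.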

[4] = read-out: growth arrest and DNA damage 45 (GADD45B), GADD45B (gene 4616); assay: LTEA_HepaRG_GADD45B: Life Technologies and Expression Analysis (LTEA) Assay for growth arrest and DNA damage 45 (GADD45B) using HepaRG (AID 2283461)
In short: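 Values are bidirectional concentration-response fits against 0.5% DMSO controls. Underlying data: qRT-PCR mRNA levels in human HepaRG liver cells treated 48 h in serum-free induction medium, eight concentrations topping at 100 uM.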

[5] = read-out: ABC Transporter (ABCC3), ABCC3 (gene 8714); assay: LTEA_HepaRG_ABCC3: Life Technologies and Expression Analysis (LTEA) Assay for ABC Transporter (ABCC3) using HepaRG (AID 2283462)
In short: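 Differentiated HepaRG liver cells receive test chemicals at eight concentrations (max 100 uM) for 48 h. Expression of ABCC3 is quantified by qRT-PCR against ACTB, GAPDH and POLR2A, and activity is fitted in both directions against the DMSO control.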

[6] = read-out: ABC Transporter (ABCB11), ABCB11 (gene 8647); assay: LTEA_HepaRG_ABCB11: Life Technologies and Expression Analysis (LTEA) Assay for ABC Transporter (ABCB11) using HepaRG (AID 2283463)
In short: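 Differentiated human HepaRG cells were exposed for 48 h in serum-free induction medium to eight half-log concentrations up to 100 uM in 0.5% DMSO. ABCB11 mRNA was quantified by qRT-PCR, normalized to ACTB, GAPDH and POLR2A, and fitted bidirectionally versus DMSO.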

[7] = read-out: ABC Transporter (ABCC2), ABCC2 (gene 1244); assay: LTEA_HepaRG_ABCC2: Life Technologies and Expression Analysis (LTEA) Assay for ABC Transporter (ABCC2) using HepaRG (AID 2283464)
In short: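 Gene expression of ABCC2 was determined by qRT-PCR in HepaRG cells exposed 48 h to chemicals (highest 100 uM, half-log dilutions). Activity was fitted in both directions relative to 0.5% DMSO vehicle.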

[8] = read-out: Broad substrate specificity ATP-binding cassette transporter ABCG2 (Homo sapiens) (UniProt Q9UNQ0); assay: LTEA_HepaRG_ABCG2: Life Technologies and Expression Analysis (LTEA) Assay for ABC Transporter (ABCG2) using HepaRG (AID 2283465)
In short: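 Differentiated HepaRG cells in serum-free induction medium were exposed for 48 h, in duplicate, to eight half-log concentrations up to 100 uM in 0.5% DMSO. ABCG2 mRNA was measured by TaqMan qRT-PCR, normalized to ACTB, GAPDH and POLR2A, and fitted bidirectionally versus DMSO.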

[9] = read-out: ATP-citrate lyase (ACLY), ACLY (gene 47); assay: LTEA_HepaRG_ACLY: Life Technologies and Expression Analysis (LTEA) Assay for ATP-citrate lyase (ACLY) using HepaRG (AID 2283466)
In short: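 Differentiated human HepaRG cells in serum-free induction medium exposed 48 h, in duplicate, to eight half-log concentrations from 100 uM top in 0.5% DMSO; ACLY mRNA measured by qRT-PCR, normalized to ACTB, GAPDH, POLR2A, fitted bidirectionally versus DMSO.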

[10] = read-out: Peroxisomal acyl-coenzyme A oxidase 1 (ACOX1) gene, ACOX1 (gene 51); assay: LTEA_HepaRG_ACOX1: Life Technologies and Expression Analysis (LTEA) Assay for Peroxisomal acyl-coenzyme A oxidase 1 (ACOX1) gene using HepaRG (AID 2283467)
In short: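 Differentiated human HepaRG cells were exposed in duplicate for 48 h in serum-free induction medium to eight half-log concentrations up to 100 uM in 0.5% DMSO. ACOX1 mRNA was then quantified by TaqMan qRT-PCR, normalized to ACTB, GAPDH and POLR2A.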

[11] = read-out: Alkaline Phosphatase, Placental (ALPP) gene, ALPP (gene 250); assay: LTEA_HepaRG_ALPP: Life Technologies and Expression Analysis (LTEA) Assay for Alkaline Phosphatase, Placental (ALPP) gene using HepaRG (AID 2283468)
In short: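 Expression of ALPP was quantified by qRT-PCR against three housekeeping genes in human HepaRG cultures treated for 48 h with an eight-point concentration series up to 100 uM. Activity in either direction was fitted relative to 0.5% DMSO.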

[12] = read-out: Bcl-2 (BAD) gene, BAD (gene 572); assay: LTEA_HepaRG_BAD: Life Technologies and Expression Analysis (LTEA) Assay for Bcl-2 (BAD) gene using HepaRG (AID 2283469)
In short: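 Differentiated human HepaRG cells in serum-free induction medium were exposed in duplicate for 48 h to eight concentrations (top 100 uM, half-log steps, 0.5% DMSO). BAD mRNA was quantified by qRT-PCR normalised to ACTB, GAPDH and POLR2A, with bidirectional fitting versus DMSO.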

[13] = read-out: adenosine kinase (ADK) gene, ADK (gene 132); assay: LTEA_HepaRG_ADK: Life Technologies and Expression Analysis (LTEA) Assay for adenosine kinase (ADK) gene using HepaRG (AID 2283471)
In short: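 HepaRG (human liver), 48 h chemical exposure, 8-pt half-log series, top 100 uM, 0.5% DMSO vehicle. Readout: ADK mRNA by qRT-PCR vs housekeeping genes; bidirectional curve fit relative to DMSO baseline.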

[14] = read-out: Alpha-fetoprotein (AFP) gene, AFP (gene 174); assay: LTEA_HepaRG_AFP: Life Technologies and Expression Analysis (LTEA) Assay for Alpha-fetoprotein (AFP) gene using HepaRG (AID 2283472)
In short: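 Differentiated human HepaRG cells exposed 48 h in serum-free induction medium, 8-point half-log series from 100 uM in 0.5% DMSO, duplicate. AFP mRNA by qRT-PCR, normalized to ACTB, GAPDH, POLR2A; bidirectional fit vs DMSO.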

[15] = read-out: BCL2L11 (gene 10018); assay: LTEA_HepaRG_BCL2L11: Life Technologies and Expression Analysis (LTEA) Assay for Bcl-2 (BCL2L11) gene using HepaRG (AID 2283473)
In short: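 Cells were plated, cultured 48 h, switched to serum-free induction medium, then dosed in duplicate for 48 h at eight half-log concentrations up to 100 uM. Lysates underwent RNA isolation and TaqMan qRT-PCR; gain or loss versus DMSO was fitted.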

[16] = read-out: Bcl-2 (BID) gene, BID (gene 637); assay: LTEA_HepaRG_BID: Life Technologies and Expression Analysis (LTEA) Assay for Bcl-2 (BID) gene using HepaRG (AID 2283476)
In short: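 Gene expression by qRT-PCR in HepaRG cells after 48 h exposure, duplicate wells, eight half-log concentrations topping at 100 uM in 0.5% DMSO. Normalized to ACTB, GAPDH, POLR2A; bidirectional fitting relative to DMSO.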

[17] = read-out: Caspase-3 (Homo sapiens) (UniProt P42574); assay: LTEA_HepaRG_CASP3: Life Technologies and Expression Analysis (LTEA) Assay for cysteine-aspartic acid protease (CASP3) using HepaRG (AID 2283477)
In short: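 In HepaRG liver cells dosed for 48 h at up to 100 uM (eight-point, duplicate), CASP3 expression changes are scored by qRT-PCR. Activity is fitted in both directions with 0.5% DMSO as baseline.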

[18] = read-out: Bcl-2 (BAX) gene, BAX (gene 581); assay: LTEA_HepaRG_BAX: Life Technologies and Expression Analysis (LTEA) Assay for Bcl-2 (BAX) gene using HepaRG (AID 2283470)
In short: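 Differentiated HepaRG cells exposed 48 h in serum-free induction medium, eight half-log concentrations from 100 uM, in duplicate, 0.5% DMSO vehicle. BAX mRNA by TaqMan qRT-PCR, normalised to ACTB, GAPDH and POLR2A.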

[19] = read-out: Apoptosis regulator Bcl-2 (Homo sapiens) (UniProt P10415); assay: LTEA_HepaRG_BCL2: Life Technologies and Expression Analysis (LTEA) Assay for Bcl-2 gene using HepaRG (AID 2283475)
In short: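 Differentiated human HepaRG cells in serum-free induction medium exposed 48 h, in duplicate, to 8-point half-log series from 100 uM in 0.5% DMSO. BCL2 mRNA by qRT-PCR (TaqMan/Fluidigm), normalized to ACTB, GAPDH, POLR2A; bidirectional fit against DMSO.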

[20] = read-out: Apolipoprotein A-V (APOA5) gene, APOA5 (gene 116519); assay: LTEA_HepaRG_APOA5: Life Technologies and Expression Analysis (LTEA) Assay for Apolipoprotein A-V (APOA5) gene using HepaRG (AID 2283474)
In short: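 Human liver HepaRG cells are treated 48 h with test chemicals (100 uM top, half-log dilutions, 0.5% DMSO). APOA5 mRNA induction or loss is measured by qRT-PCR relative to vehicle.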

Measured: AC50

Sequence of Caspase-3 (Homo sapiens) (P42574 whole entry, looked up): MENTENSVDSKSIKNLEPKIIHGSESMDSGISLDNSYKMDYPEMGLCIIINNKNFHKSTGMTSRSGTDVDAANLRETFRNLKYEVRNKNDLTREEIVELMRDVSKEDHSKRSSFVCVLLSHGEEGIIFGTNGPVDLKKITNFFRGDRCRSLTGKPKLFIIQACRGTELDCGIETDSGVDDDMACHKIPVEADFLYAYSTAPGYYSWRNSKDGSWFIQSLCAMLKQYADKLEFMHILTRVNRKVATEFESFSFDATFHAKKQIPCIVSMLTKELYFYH
Sequence of Broad substrate specificity ATP-binding cassette transporter ABCG2 (Homo sapiens) (Q9UNQ0 whole entry, looked up): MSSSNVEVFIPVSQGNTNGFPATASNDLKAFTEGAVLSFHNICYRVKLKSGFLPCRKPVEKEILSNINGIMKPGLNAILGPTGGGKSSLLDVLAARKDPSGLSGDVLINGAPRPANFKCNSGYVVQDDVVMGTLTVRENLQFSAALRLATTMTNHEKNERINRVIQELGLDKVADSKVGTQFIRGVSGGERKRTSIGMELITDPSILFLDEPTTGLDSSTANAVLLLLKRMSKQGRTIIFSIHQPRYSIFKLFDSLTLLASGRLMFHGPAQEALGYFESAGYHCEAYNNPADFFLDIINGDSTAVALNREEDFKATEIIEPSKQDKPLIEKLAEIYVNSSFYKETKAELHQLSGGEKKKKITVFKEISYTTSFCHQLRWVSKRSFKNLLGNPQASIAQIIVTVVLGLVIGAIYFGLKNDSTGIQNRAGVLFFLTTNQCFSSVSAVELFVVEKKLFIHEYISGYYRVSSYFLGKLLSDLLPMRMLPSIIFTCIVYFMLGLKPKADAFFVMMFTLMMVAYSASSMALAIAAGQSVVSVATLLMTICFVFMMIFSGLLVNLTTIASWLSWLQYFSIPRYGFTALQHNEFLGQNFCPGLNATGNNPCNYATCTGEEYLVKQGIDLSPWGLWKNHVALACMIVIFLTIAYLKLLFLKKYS
Sequence of Apoptosis regulator Bcl-2 (Homo sapiens) (P10415 whole entry, looked up): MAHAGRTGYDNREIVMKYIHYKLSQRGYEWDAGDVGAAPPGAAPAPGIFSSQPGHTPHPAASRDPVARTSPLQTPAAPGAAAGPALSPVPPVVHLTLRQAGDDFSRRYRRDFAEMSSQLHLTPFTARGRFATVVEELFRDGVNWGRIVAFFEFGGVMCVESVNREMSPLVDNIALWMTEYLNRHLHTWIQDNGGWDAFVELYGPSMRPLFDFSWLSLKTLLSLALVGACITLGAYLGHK

Oc1ccc(O)cc1
not listed: [18] | [19] | [20]
inactive: all other assays above

CCCC[C@H]1CN(CC2CCOCC2)C(=O)OC12CCN(C1(C)CCN(C(=O)c3c(C)ncnc3C)CC1)CC2
not listed: [11] | [20]
inactive: all other assays above

C=CCc1ccc(OC)c(OC)c1
active: [1] 9.92 µM | [16] 9.92 µM
not listed: [18] | [19]
inactive: all other assays above

CCCCC(CC)COC(=O)CCCCCCCC(=O)OCC(CC)CCCC (configuration not stated)
not listed: [11] | [19]
inactive: all other assays above

CCc1nc(N)nc(N)c1-c1ccc(Cl)cc1
active: [1] 27.2 µM | [5] 74.5 µM | [6] 33 µM | [9] 80.4 µM | [10] 18.6 µM | [11] 44.2 µM | [14] 32.8 µM | [19] 50 µM
not listed: [18] | [20]
inactive: all other assays above

O=C(NS(=O)(=O)/C=C/c1cccs1)c1ccc(F)cc1Br
active: [3] 13.2 µM | [6] 50 µM | [7] 7.3 µM | [8] 9.27 µM | [14] 50 µM
not listed: [18] | [20]
inactive: all other assays above

Cc1ccc(C(C)(C)C)c(O)c1
not listed: [11]
inactive: all other assays above

O=Cc1ccccc1C=O
not listed: [18] | [19] | [20]
inactive: all other assays above

Cc1ccc(-c2cc(C(F)(F)F)nn2-c2ccc(S(N)(=O)=O)cc2)cc1
active: [2] 93.6 µM | [3] 82.2 µM | [7] 85 µM | [9] 89.6 µM | [10] 92.9 µM | [13] 93.8 µM | [15] 82.5 µM
not listed: [11] | [20]
inactive: all other assays above

CC(=O)S[C@H](C(=O)N[C@H]1Cc2ccccc2[C@H]2CCC[C@@H](C(=O)O)N2C1=O)C(C)C
not listed: [11] | [20]
inactive: all other assays above

CCCCC(CC)COP(=O)(OCC(CC)CCCC)OCC(CC)CCCC (configuration not stated)
active: [3] 8.5 µM
not listed: [11]
inactive: all other assays above

Cn1cnc2c1c(=O)[nH]c(=O)n2C
not listed: [11]
inactive: all other assays above

CC(=O)O
not listed: [18] | [20]
inactive: all other assays above

NCCOCCOCCN
active: [8] 12.1 µM
not listed: [11]
inactive: all other assays above

CCCCCCC(CCCCCCCCCCC(=O)OCC(COC(C)=O)OC(C)=O)OC(C)=O (configuration not stated)
not listed: [11] | [20]
inactive: all other assays above
